PubChem BioAssay AID1794835 (Parasite Biology Lab, Institute for Biomedicine and …, 2023)
Among all 2,500 compounds or so, about 45 (2%) were called active. Rule as the data show it: active = inhibition mostly above about 45% (no sharp cut-off); inactive = mostly below about 37%. The entries come from a sample that favours actives as a whole.

Assay: anti-Giardia activity of synthetic compounds – Compounds Australia Scaffold Library subset, 24/48 h, primary screen (AID 1794835);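 as to inhibition: 0% = parasite counts in DMSO vehicle wells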
Settings: Giardia lamblia BRIS/91/HEPU/1279 trophozoite counts, imaging, at 10 µM
[1] = measured here: growth inhibition at 24 h, stronger effect = higher value

SMILES: COCC(=O)N1CCC(Oc2ncccc2C(=O)N(C)C)CC1
- inhibition (stronger effect = higher value): 4.8% (inactive)

SMILES: O=C(c1ccc(F)cc1)N1CCN(c2nc3cc(Br)ccc3n3cccc23)CC1
- inhibition: inactive

SMILES: COc1cc(S(=O)(=O)N2CCN=C2Cc2ccccc2)c(OC)cc1Cl
- inhibition: inactive

SMILES: O=C(c1ccc2nc[nH]c2c1)N1CCN(Cc2cccc(Cl)c2)CC1
- outcome: inactive
- inhibition [1]: 6%

SMILES: CCCC(=O)Nc1nnc(S(=O)(=O)N(C)Cc2ccco2)s1
- inhibition: inactive

SMILES: Cc1noc2ncc(C(=O)N3CCN(CCO)CC3)cc12
- inhibition: inactive

SMILES: O=C(NC1CCCCC1)c1cc(-c2ccco2)nc2ccccc12
- inhibition (stronger effect = higher value): 20.8% (inactive)
- inhibition [1]: 17.2%

SMILES: O=C(c1nc(Nc2ccc(F)cc2)c2ccccc2n1)N1CCCCCC1
- inhibition: inactive

SMILES: O=C(NC1CCCCC1)c1nc(Nc2ccccc2)c2ccccc2n1
- inhibition (stronger effect = higher value): 73.1% (active)
- inhibition [1]: 59.6%

SMILES: CCC(OC1CCCC1)C(=O)N1CCN(c2nccn2C)CC1 (stereo unspecified)
- outcome: inactive
- inhibition [1]: 9.4%

SMILES: CC(=O)Nc1cc(C(=O)NCCCN2CCC(C)CC2)ccc1S(=O)(=O)c1ccc(Cl)cc1
- inhibition (stronger effect = higher value): 23.9% (inactive)
- inhibition [1]: 5%

SMILES: Cc1nn(Cc2csc(-c3ccsc3)n2)c(C)c1S(=O)(=O)N1CCc2ccccc21
- inhibition (stronger effect = higher value): 7.1% (inactive)
- inhibition [1]: 12.8%

SMILES: Cc1csc(-c2cc(S(=O)(=O)N3c4ccccc4CC3C)c(C)n2C)n1 (stereo unspecified)
- inhibition (stronger effect = higher value): 63.6% (active)
- inhibition [1]: 22.6%

SMILES: CCCNS(=O)(=O)c1cc(-c2nc(-c3cccc(Cl)c3)cs2)n(C)c1C
- inhibition (stronger effect = higher value): 32.9% (inactive)
- inhibition [1]: 21.9%

SMILES: CN(Cc1ccccc1)C(=O)c1cccc2c1CCN2C(=O)Nc1ccccc1
- outcome: inactive
- inhibition [1]: 2.8%

SMILES: CCc1c(C2CCN(C(=O)C3COc4ccccc4O3)CC2)noc1N (stereo unspecified)
- inhibition: inactive

SMILES: Cc1ccc(NC(=O)N2CCCC(C)(C(=O)NCc3ccc(F)cc3)C2)cc1 (stereo unspecified)
- inhibition: inactive

SMILES: Cc1ccc(C(=O)Nc2cc(-c3nc(C)cs3)sc2C)cc1
- inhibition (stronger effect = higher value): 56.1% (active)
- inhibition [1]: 28%

SMILES: Cc1csc(-c2ccc(CNC(=O)c3cncc(Br)c3)cc2)n1
- inhibition: inactive

SMILES: COc1ccc(C(=O)Nc2cc(-c3nc(C)cs3)sc2C)cc1OC
- inhibition (stronger effect = higher value): 27.2% (inactive)
- inhibition [1]: 11.4%

SMILES: O=C(c1cc(Cl)c[nH]1)N1CCCN(Cc2cscn2)CC1
- inhibition: inactive

SMILES: Cc1noc2nc(-c3ccccc3F)cc(C(=O)N3CCCC3c3nnc4ccccn34)c12 (stereo unspecified)
- inhibition: inactive

SMILES: O=C1CCCc2cc(S(=O)(=O)N3CCN(c4ccccc4)CC3)ccc2N1
- inhibition (stronger effect = higher value): 19.1% (inactive)
- inhibition [1]: 8.5%

SMILES: CC1(c2ccco2)NC(=O)N(Cc2cn(-c3ccccc3)nc2-c2ccccc2)C1=O (stereo unspecified)
- inhibition: inactive

SMILES: COc1ccc(CNC(=O)c2[nH]c3cc(C)sc3c2CN2CCCC2)cc1
- inhibition (stronger effect = higher value): 35.5% (inactive)
- inhibition [1]: 10.1%

SMILES: Cc1sc2cc(C(=O)NC(C)(C)C)[nH]c2c1CN1CCOCC1
- inhibition (stronger effect = higher value): 2.4% (inactive)
- inhibition [1]: 3%

SMILES: Cc1cc2[nH]c(C(=O)Nc3ccccc3C)c(CN3CCOCC3)c2s1
- inhibition (stronger effect = higher value): 97.7% (active)
- inhibition [1]: 94.7%

SMILES: Cc1ccc(S(=O)(=O)N2CCc3nc(N4CCOCC4)[nH]c(=O)c3CC2)cc1C
- inhibition: inactive

SMILES: Cc1cc(C)c(S(=O)(=O)N2CCN(C)c3ccccc32)c(C)c1
- inhibition: inactive

SMILES: CCOC(=O)c1ccc(S(=O)(=O)Nc2cccc(-c3nnc(-c4ccccc4)o3)c2)cc1
- inhibition (stronger effect = higher value): 2.3% (inactive)

SMILES: CCc1nnc(-c2nnc(NCc3ccc4c(c3)OCO4)c3ccccc23)o1
- outcome: inactive
- inhibition [1]: 3%

SMILES: O=S(=O)(Cc1ccccc1)Nc1cccc(-c2nnc(Cc3ccc4c(c3)OCO4)o2)c1
- inhibition (stronger effect = higher value): 46.9% (active)
- inhibition [1]: 17.2%

SMILES: c1cnc(N2CCN(c3ncnc4nc[nH]c34)CC2)nc1
- inhibition (stronger effect = higher value): 0.6% (inactive)

SMILES: O=C(CN1C(=O)CCCc2ccccc21)NCCc1ccco1
- inhibition: inactive

SMILES: Cc1cc(-c2cc(C(=O)Nc3c(C)n(C)n(-c4ccccc4)c3=O)c3cnn(C(C)C)c3n2)c(C)o1
- outcome: inactive
- inhibition [1]: 2%

SMILES: Cc1cc(-c2cc(C(=O)Nc3ccc(N4CCN(C)CC4)nc3)c3cnn(C(C)C)c3n2)c(C)o1
- inhibition (stronger effect = higher value): 98.2% (active)
- inhibition [1]: 95.9%

SMILES: CC1CN(C(=O)c2cc(C3CC3)nc3c2cnn3C(C)C)CC(C)O1 (stereo unspecified)
- inhibition: inactive

SMILES: NC(=O)c1nonc1N
- inhibition: inactive

SMILES: Cc1ccc(CNC(=O)c2cc(-c3ccc(C)c(C)c3)n(C3CCS(=O)(=O)C3)n2)cc1 (stereo unspecified)
- inhibition: inactive

SMILES: Cn1cc2c(n1)c(=O)n(Cc1ccccc1)c(=O)n2CC(=O)Nc1cccc(F)c1
- inhibition (stronger effect = higher value): 62.8% (active)
- inhibition [1]: 30.6%

SMILES: Cc1nc2c(c(=O)n1CC(=O)Nc1cccc(F)c1)CCN(Cc1ccccc1)C2
- outcome: inactive
- inhibition [1]: 12%

SMILES: Cn1cc2c(n1)c(=O)n(Cc1ccccc1)c(=O)n2CC(=O)Nc1ccc2c(c1)OCCO2
- inhibition: inactive

SMILES: Brc1ccc(-c2nc(-c3ccc4c(c3)ncn4C3CCCC3)no2)o1
- inhibition: inactive

SMILES: Cc1ccccc1NC(=O)c1c(C)oc2ncnc(N3CCCCC3)c12
- inhibition (stronger effect = higher value): 15.9% (inactive)
- inhibition [1]: 14.5%

SMILES: Cc1ccc(C(=O)N2CCN(S(=O)(=O)N3CCN(C)CC3)CC2)o1
- inhibition: inactive

SMILES: COc1ccc(C(=O)N2c3ccccc3NC(=O)CC2C)cc1OC (stereo unspecified)
- outcome: inactive
- inhibition [1]: 2.2%

SMILES: COc1ccc(C)cc1N1C(=N)C(=C2Nc3ccccc3S2)C(c2ccccc2)C1=O (stereo unspecified)
- inhibition (stronger effect = higher value): 96.7% (active)
- inhibition [1]: 90.2%
